Laboratory results as given in PubChem BioAssay (NCATS).
Results filed as inconclusive are left out. Unmarked numbers belong to inactive results. Activity calls are given as the source filed them. Calls come from the whole dose curve; as a rule, active = well fitted cell-killing curve with a large enough effect; inconclusive = small, poorly fitted or top-dose-only effect, or effect the other way; inactive = no such curve, though single readings can be large or run the other way.

assay: Viability qHTS for spleen associated tyrosine kinase inhibitor (SYKi) drug resistant MV4-11 cells (AID 1963824); conditions: SYKi-resistant MV4-11 viability, CellTiter-Glo, 72 h; series mostly up to 45 µM; viability, % of control: at the top concentration; note: nearly all actives have a fitted effect of over 35% in size
In short: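 CellTiter-Glo luminescence, read 10 min after reagent addition, reports viability after a 72 hr compound exposure. Cells are an MV4-11 line made resistant to SYK inhibition, seeded at 500 per well onto compound-containing plates.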
Potency is the fitted concentration of half-maximal effect.

With O=C1COc2nccc(-c3ccccc3F)c2CN1Cc1cc(C(F)(F)F)cc(C(F)(F)F)c1 as the compound, how does the Potency read?
The Potency was 16.4 µM (active).

Which “viability, % of control” value does the source give for C=C(C)[C@@]1(O)C[C@@]2(C)C(=CC1=O)CC[C@@H](O)[C@@H]2C here?
The value was 78%.

With CC(=O)c1ccc2c(c1)N(CCCN(C)C)c1ccccc1S2 as the compound, how does the Potency read?
Its Potency is 11.9 µM (active).

For COc1cc(O)c2c(c1)/C=C/C[C@H](O)[C@H](O)C(=O)/C=C\C[C@H](C)OC2=O, which Potency is on record?
Its Potency is 0.259 µM (active).

Which Potency does the source give for O=C1CCCC2=C1C(c1ncccc1Br)N=C(Nc1nc3ccccc3o1)N2 (stereo not given) here?
Its Potency is 2.59 µM (active).

With COC1CC(O[C@H]2CC[C@@]3(C)C(=CC[C@]4(O)C3[C@H](O)[C@@H](O)[C@]3(C)[C@@H]([C@H](C)O)CC[C@@]34O)C2)OC(C)C1OC1CC(OC)C(OC2CC(OC)C(OC3OC(C)C(OC4OC(CO)C(O)C(O)C4O)C(OC)C3O)C(C)O2)C(C)O1 (stereo not given in full) as the compound, how does the viability, % of control read?
The viability, % of control was 76.2% [at 9.25 µM].

Which Potency does the source give for CN1CCN(Cc2ccc(-c3cnc4[nH]cc(-c5ccc6[nH]ccc6c5)c4c3)cc2)CC1 here?
Its Potency is 0.146 µM (active).

For COc1ccc2c(c1)C(c1ccc(F)cc1)=C(CN1CCCC1)CO2, which Potency is on record?
Its Potency is 20.9 µM (active).

Which Potency does the source give for CC(C)(C[C@@](O)(Cc1cc2ccncc2[nH]1)C(F)(F)F)c1cc(F)ccc1O here?
The Potency was 2.31 µM (active).

For COc1cc2nc(N3CCC(N4CCCCC4)CC3)nc(NC3CCCCCC3)c2cc1OC, which Potency is on record?
Its Potency is 1.03 µM (active).

With C/C=C(\C)C(=O)OC[C@H]1O[C@H](O[C@H]2O[C@H](CO)[C@@H](OC(=O)/C(C)=C/C)[C@H](O)[C@H]2O[C@@H]2O[C@H](CO)[C@@H](O)[C@H](O)[C@H]2O)[C@H](O[C@@H]2O[C@H](CO)[C@@H](O)[C@H](O)[C@H]2O)[C@@H](O)[C@@H]1O as the compound, how does the viability, % of control read?
The viability, % of control was 92.1% [at 9.25 µM].

With C[C@]12C=C[C@@]3(CCC4[C@](C)(CO)CCC[C@@]4(C)C3CC1)C2 (stereo not given in full) as the compound, how does the Potency read?
The Potency was 9.2 µM (active).

With Nc1nonc1-c1nc2cnccc2n1C1CC1 as the compound, how does the Potency read?
The Potency was 2.31 µM (active).

With C/C(=N\NC(=S)N1CCC1)c1ccccn1 as the compound, how does the Potency read?
Its Potency is 0.0074 µM (active).

Which Potency does the source give for C[C@@H](O[C@H]1OCCN(Cc2n[nH]nc2CN(C)C)[C@H]1c1ccc(F)cc1)c1cc(C(F)(F)F)cc(C(F)(F)F)c1 here?
The Potency was 6.51 µM (active).

Which Potency does the source give for C=CCCN1CCC2(CC1)CN(C(=O)c1c(F)cccc1F)c1ccc(Cl)cc12 here?
Its Potency is 10.3 µM (active).

For COc1ccc2nc3ccc(OC)cc3c(SCCCN)c2c1, which Potency is on record?
The Potency was 2.31 µM (active).

With COC(=O)C1=CO[C@@H](O[C@@H]2O[C@H](CO)[C@@H](O)[C@H](O)[C@H]2O)[C@@H]2[C@@H](C)[C@@H](O)C(O)[C@H]12 (stereo not given in full) as the compound, how does the “viability, % of control” value read?
Its value is 115% [at 17.3 µM].

With Cc1cc(Nc2cc(C)c(C#N)c(NC(C)CCCC(C)(C)O)n2)n[nH]1 (stereo not given) as the compound, how does the Potency read?
The Potency was 0.411 µM (active).

With CSCC[C@H](NC(=O)[C@H](CO)NC(=O)[C@H](CCC(=O)O)NC(C)=O)C(=O)N[C@H](C=O)CC(=O)O as the compound, how does the Potency read?
The Potency was 1.5 µM (active).

Which “viability, % of control” value does the source give for CC(C)(O)C1CC=C(C(=O)OCC2OC(Oc3c(O)cc(C(=O)O)cc3O)C(O)C(O)C2O)CC1 (stereo not given) here?
Its value is 104% [at 17.3 µM].

With CC(=O)OC[C@]12[C@H](OC(C)=O)C(=O)[C@@H]3[C@@H](OC(C)=O)[C@@]14O[C@@]3(C)COC(=O)c1cccnc1[C@@H](C)[C@H](C)C(=O)O[C@@H]([C@H](OC(C)=O)[C@@H]2OC(C)=O)[C@]4(C)O as the compound, how does the “viability, % of control” value read?
Its value is 93.7% [at 17.3 µM].

Which Potency does the source give for C=CC(=O)N[C@H]1CN(c2nc(Nc3cn(C)nc3OC)c3ncn(C)c3n2)C[C@@H]1F here?
Its Potency is 18.6 µM (active).

For CC12CCC(=O)C=C1C(O)CC1C2C(O)CC2(C)C1CC[C@]2(O)C(=O)CO (stereo not given in full), which viability, % of control is on record?
The viability, % of control was 90% [at 9.25 µM].

With Cc1cc(Nc2nc(NC(C)c3ccc(F)cc3)c(C#N)cc2F)n[nH]1 (stereo not given) as the compound, how does the Potency read?
Its Potency is 0.461 µM (active).

With NC(=O)[C@H](Cc1ccccc1)NC(=O)[C@H](CCCN=C(N)N)NC(=O)C12CC3CC(CC(C3)C1)C2 as the compound, how does the viability, % of control read?
The viability, % of control was 78% [at 9.25 µM].

Which Potency does the source give for CC(=O)OC1CC2C(C)(C)C(=O)C=CC2(C)C2CC(=O)C3=C(CCC3C3=CC(O)OC3=O)C12C (stereo not given) here?
Its Potency is 11.2 µM (active).

With O=C(O)c1cc(N(Cc2ccc(C3CCCCC3)cc2)C(=O)c2ccc(Oc3ccccc3)cc2)ccc1O as the compound, how does the Potency read?
The Potency was 16.4 µM (active).

Which Potency does the source give for FC(F)(F)c1ccccc1-c1cc(C(F)(F)F)c2nc(C3=NOC4(CCCCC4)C3)[nH]c2c1 here?
Its Potency is 16.4 µM (active).

With CC1(C)C=Cc2c(ccc3c2[N+]([O-])=C2C3(O)CC34NC(=O)C5(CCCN5C3=O)CC4C2(C)C)O1 (stereo not given) as the compound, how does the “viability, % of control” value read?
The value was 76.4% [at 17.3 µM].

With CC1=CC(=O)[C@@]2(C(C)C)C[C@@H]12 as the compound, how does the Potency read?
The Potency was 13 µM (active).

Which “viability, % of control” value does the source give for CC1=CC(=O)CC(C)(C)C1CCC(C)O[C@@H]1O[C@H](CO[C@@H]2OC[C@@H](O)[C@H](O)[C@H]2O)[C@@H](O)[C@H](O)[C@H]1O (stereo not given in full) here?
The value was 75.6% [at 17.3 µM].

For Cc1cc(CNC(=O)c2cc(C(=O)NCc3ccc(F)c(C)c3)ncn2)ccc1F, which “viability, % of control” value is on record?
Its value is 96.6%.

With C[C@@H]1C(=O)O[C@H]2[C@H](O)C34[C@H]5C[C@@H](C(C)(C)C)C36[C@@H](OC(=O)[C@@H]6O)O[C@@]4(C(=O)O5)[C@@]12O (stereo not given in full) as the compound, how does the “viability, % of control” value read?
The value was 90.8% [at 17.3 µM].

For CNc1ccc([N+](=O)[O-])c(Nc2ccc3[nH]ncc3c2)n1, which Potency is on record?
The Potency was 5.8 µM (active).

Which Potency does the source give for Cc1ccn(-c2cc(Cl)ccc2[C@@H](Oc2cc(-c3ccc(C[C@H](N)C(=O)O)cc3)nc(N)n2)C(F)(F)F)n1 here?
The Potency was 20.6 µM (active).

For CC1=CC(=O)C(=C(C)C)CC2C1CCC2(C)O (stereo not given), which “viability, % of control” value is on record?
The value was 89.9%.

Which “viability, % of control” value does the source give for CC1=C2C(=O)C=C(CO)C2C2OC(=O)C(CS(=O)(=O)O)C2C(OC(=O)Cc2ccc(O)cc2)C1 (stereo not given) here?
The value was 73.5% [at 17.3 µM].

With CNc1nc(Cc2ccccc2)nc2c1CCNC[C@@H]2C as the compound, how does the Potency read?
The Potency was 11.6 µM (active).

Which “viability, % of control” value does the source give for Cc1cc(Cn2cnc3c2CC(C(=O)O)N(C(=O)C(c2ccccc2)c2ccccc2)C3)ccc1N(C)C (stereo not given) here?
The value was 95.7%.
